The panel holds about 79,000 compounds, 15% with a hit somewhere; the sample as a whole holds those more often. Activity calls are given as the source filed them. No stated cut-off is given here; in the data, active means growth inhibition above about 70%; inactive means the rest.
How the values were obtained:
[1] = NCI Yeast Anticancer Drug Screen. Data for the rad52 strain (AID 147);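 further: 0% = growth of vehicle-treated control cultures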; conditions: S. cerevisiae rad52 mutant growth inhibition, active compounds read high
In short: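 Measured: yeast growth inhibition. System: strain with a defined DNA damage repair alteration. Reference: vehicle-treated control cultures.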

[2] = NCI Yeast Anticancer Drug Screen. Data for the rad50EPP+ strain (AID 151);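 further: 0% = growth of vehicle-treated control cultures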; conditions: S. cerevisiae rad50 mutant strain, active compounds read high
In short: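 One strain with a rad50 alteration (rad50EPP+) was compound-treated, its growth then compared to that of vehicle controls.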

[3] = NCI Yeast Anticancer Drug Screen. Data for the mgt1 strain (AID 153); conditions: S. cerevisiae mgt1 mutant growth inhibition, active compounds read high
In short: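 After exposure of the mgt1 yeast mutant to compound, growth was measured and reported as inhibition compared with vehicle controls.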

[4] = NCI Yeast Anticancer Drug Screen. Data for the rad50 strain (AID 155);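 further: 0% = growth of vehicle-only cultures of the same strain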; conditions: S. cerevisiae rad50 strain growth inhibition, active compounds read high
In short: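 Inhibition values express reduced yeast growth in compound-treated cultures relative to vehicle-treated controls.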

[5] = NCI Yeast Anticancer Drug Screen. Data for the mec2-1 strain (AID 157); conditions: S. cerevisiae mec2-1 strain, active compounds read high
In short: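 Test agents were screened against the mec2-1 yeast strain, with defined DNA repair or cell cycle alteration. Growth was scored as inhibition against vehicle-only controls.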

[6] = NCI Yeast Anticancer Drug Screen. Data for the sgs1 mgt1 strain (AID 161);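 further: 0% = growth of cultures given vehicle only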; conditions: S. cerevisiae sgs1 mgt1 strain, active compounds read high
In short: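 Genetically altered yeast, compound exposure, growth inhibition relative to vehicle.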

[7] = NCI Yeast Anticancer Drug Screen. Data for the CLN2oe strain (AID 163);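 further: 0% = growth of vehicle-only control cultures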; conditions: S. cerevisiae CLN2oe strain, active compounds read high
In short: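 Here, growth inhibition in a cell-cycle-altered yeast strain after compound exposure was quantified against vehicle control growth.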

[8] = NCI Yeast Anticancer Drug Screen. Data for the cln2 rad14 strain (AID 165);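 further: 0% = growth equal to vehicle treated cultures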; conditions: S. cerevisiae cln2 rad14 strain, active compounds read high
In short: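 Growth of compound-exposed yeast (cln2 rad14 genotype) measured and expressed as inhibition relative to vehicle.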

[9] = NCI Yeast Anticancer Drug Screen. Data for the wt2 strain (AID 169);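 further: 0% = growth of vehicle-treated yeast cultures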; conditions: S. cerevisiae wt2 strain growth inhibition, active compounds read high
In short: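 Genetically defined yeast strains from a DNA-repair/cell-cycle panel were used. Compound-exposed yeast growth was measured, and the inhibition was calculated relative to vehicle treatment.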

[10] = NCI Yeast Anticancer Drug Screen. Data for the mlh1 strain (AID 171);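 further: 0% = growth of vehicle-treated control cultures of the same strain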; conditions: S. cerevisiae mlh1 strain growth inhibition, active compounds read high
In short: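 Here the genetically defined yeast mutant is grown with each compound, and the extent to which its growth falls below that of vehicle-exposed cells is reported.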

[11] = NCI Yeast Anticancer Drug Screen. Data for the sgs1 strain (AID 173);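 further: 0% = growth of vehicle-only control cultures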; conditions: S. cerevisiae sgs1 mutant, active compounds read high
In short: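 Relative growth inhibition, referenced to vehicle, was determined in a yeast strain with a defined alteration affecting DNA damage repair or cell cycle control after compound exposure.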

[12] = NCI Yeast Anticancer Drug Screen. Data for the mlh1 rad18 strain (AID 175); conditions: S. cerevisiae mlh1 rad18 strain growth inhibition, active compounds read high
In short: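 In this whole-cell yeast screen, a strain with altered DNA damage repair is challenged with compound, and its growth is measured against matched vehicle-treated controls.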

[13] = NCI Yeast Anticancer Drug Screen. Data for the rad18 strain (AID 177); conditions: S. cerevisiae rad18 mutant growth inhibition, active compounds read high
In short: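 Screen uses a yeast strain with a defined lesion in DNA damage repair; compound effect is read as loss of growth compared to untreated vehicle cultures.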

[14] = NCI Yeast Anticancer Drug Screen. Data for the wt1 strain (AID 149);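 further: 0% = growth of vehicle-treated wt1 cultures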; conditions: S. cerevisiae wt1 strain (SPY 50644) growth inhibition, active compounds read high
In short: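 Compounds are added to wt1 yeast cultures. Growth is then measured. Inhibition is expressed relative to vehicle-treated controls.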

[15] = NCI Yeast Anticancer Drug Screen. Data for the rad14 strain (AID 159);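 further: 0% = growth of vehicle-treated control cultures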; conditions: S. cerevisiae rad14 strain growth inhibition, active compounds read high
In short: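 A mutant yeast strain defective in DNA damage repair is treated with compound; inhibition of its growth is scored against untreated, vehicle-exposed cultures.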

[16] = NCI Yeast Anticancer Drug Screen. Data for the bub3 strain (AID 167); conditions: S. cerevisiae bub3 mutant strain, active compounds read high
In short: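 Steps: expose the mutant yeast strain to compound; grow alongside vehicle-treated cultures; measure growth; express inhibition against the vehicle cultures.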

[17] = at 5.0 µM (retest, dose inferred, filed as 0.5)
[18] = at 50.0 µM (retest, dose inferred, filed as 5.0)

Measured: growth inhibition

Clc1c(Cl)c(Cl)c2c(nnn2C2CCCO2)c1Cl (stereo not drawn)
inactive: [1]; at 1.2 µM 10% | [1]; at 3.7 µM 19% | [1]; at 11.0 µM 24% | [1]; at 33.0 µM 33% | [1]; at 100.0 µM 58% | [2]; at 1.2 µM -32% | [2]; at 3.7 µM -10% | [2]; at 11.0 µM -9% | [2]; at 33.0 µM -4% | [2]; at 100.0 µM 35% | [3]; at 1.2 µM -24% | [3]; at 3.7 µM -9% | [3]; at 11.0 µM -5% | [3]; at 33.0 µM -1% | [4]; at 1.2 µM 5% | [4]; at 3.7 µM -1% | [4]; [17] 4% | [4]; at 11.0 µM 6% | [4]; at 33.0 µM 14% | [4]; [18] 38% | [4]; at 100.0 µM 48% | [5]; at 1.2 µM 2% | [5]; at 3.7 µM -1% | [5]; [17] 12% | [5]; at 11.0 µM 10% | [5]; at 33.0 µM 8% | [5]; [18] 48% | [6]; [17] -1% | [7]; at 1.2 µM -11% | [7]; at 3.7 µM 1% | [7]; at 11.0 µM 0% | [7]; at 33.0 µM 9% | [7]; at 100.0 µM 33% | [8]; [17] 8% | [8]; [18] 62% | [9]; at 1.2 µM -14% | [9]; at 3.7 µM -2% | [9]; at 11.0 µM 6% | [9]; at 33.0 µM 60% | [10]; at 1.2 µM -5% | [10]; at 3.7 µM -2% | [10]; at 11.0 µM 4% | [10]; at 33.0 µM 30% | [11]; at 1.2 µM -30% | [11]; at 3.7 µM -13% | [11]; at 11.0 µM -1% | [11]; at 33.0 µM 12% | [12]; [17] 7% | [12]; [18] 45% | [13]; at 1.2 µM -15% | [13]; at 3.7 µM -4% | [13]; at 11.0 µM 2% | [13]; at 33.0 µM 14% | [13]; at 100.0 µM 54%
active: [3]; at 100.0 µM 75% | [4]; at 50.0 µM 78.3% | [5]; at 50.0 µM 85.2% | [5]; at 100.0 µM 76% | [6]; [18] 80% | [6]; at 50.0 µM 78% | [8]; at 50.0 µM 74.8% | [9]; at 100.0 µM 97% | [10]; at 100.0 µM 85% | [11]; at 100.0 µM 83% | [12]; at 50.0 µM 83.8%

On1cnc(=S)c2[nH]cnc21
inactive: [14]; at 1.2 µM -31% | [14]; at 3.7 µM -33% | [14]; at 11.0 µM -30% | [14]; at 33.0 µM -39% | [14]; at 100.0 µM -42% | [2]; at 1.2 µM -23% | [2]; at 3.7 µM -39% | [2]; at 11.0 µM -11% | [2]; at 33.0 µM -37% | [2]; at 100.0 µM -41% | [4]; at 1.2 µM -63% | [4]; at 3.7 µM -33% | [4]; [17] 24% | [4]; at 11.0 µM -65% | [4]; at 33.0 µM -62% | [4]; at 50.0 µM -7.05% | [4]; at 100.0 µM -55% | [5]; at 1.2 µM 31% | [5]; at 3.7 µM 9% | [5]; [17] 15% | [5]; at 11.0 µM 11% | [5]; at 33.0 µM -2% | [5]; at 50.0 µM 1.85% | [5]; at 100.0 µM -1% | [15]; at 1.2 µM -32% | [15]; at 3.7 µM -26% | [15]; at 11.0 µM -34% | [15]; at 33.0 µM -28% | [15]; at 100.0 µM -14% | [6]; [17] 36% | [6]; at 50.0 µM 9.3% | [7]; at 1.2 µM 23% | [7]; at 3.7 µM 9% | [7]; at 11.0 µM -10% | [7]; at 33.0 µM 19% | [7]; at 100.0 µM 11% | [8]; [17] 13% | [8]; at 50.0 µM 1.85% | [16]; at 1.2 µM -29% | [16]; at 3.7 µM -6% | [16]; [17] 17% | [16]; at 11.0 µM -17% | [16]; at 33.0 µM -3% | [16]; at 50.0 µM -6.65% | [16]; at 100.0 µM -8% | [10]; at 1.2 µM -6% | [10]; at 3.7 µM -14% | [10]; at 11.0 µM -28% | [10]; at 33.0 µM -29% | [10]; at 100.0 µM -37% | [11]; at 1.2 µM -22% | [11]; at 3.7 µM -26% | [11]; at 11.0 µM -16% | [11]; at 33.0 µM -44% | [11]; at 100.0 µM -32% | [12]; [17] 60% | [12]; at 50.0 µM 7.7% | [13]; at 1.2 µM -40% | [13]; at 3.7 µM -33% | [13]; at 11.0 µM -55% | [13]; at 33.0 µM -61% | [13]; at 100.0 µM -67%
active: [4]; [18] 74% | [5]; [18] 99% | [6]; [18] 100% | [8]; [18] 97% | [16]; [18] 99% | [12]; [18] 98%

Source: PubChem BioAssay (NCI)
